# TROY NFkB inh: inhibitors of TROY-dependent NF-kB signaling; Q293 LMP1-TROYcd NF-kB luciferase reporter, 4 h; inhibition, % at 10 µM; 360,000 compounds, 0.98% hits;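 active = compounds whose plate-normalised and pattern-corrected inhibition of the luciferase reporter signal at the single screening dose is 50% or more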
# LGR2 inh: blocks bursicon-induced cAMP signaling via Drosophila LGR2 | HEK293 LGR2, CRE-luciferase, bursicon-stimulated, 4 h | inhibition, % at 9.99 µM | 380,000 compounds, 0.35% hits;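 active = drop in luminescence signal, shown as inhibition above about 50% in the replicate tests, limit read from the data, passing the limit was not always enough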;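 note: agonist challenge used bursicon conditioned medium at about half maximal strength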
# EBV LMP1 NFkB: reduces LMP1-driven NF-kappaB luciferase signal. inhibition, % at 12.5 µM. 350,000 compounds, 0.69% hits. LMP1-induced NF-kappaB luciferase reporter cells, luminescence; in the data active = inhibition above about 41%;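 note: 0% = neutral control wells and 100% = reference inhibitor control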
# PAX8 reporter: inhibitors of PAX8 transcriptional activity in RMG-I cells | RMG-I TPO-luciferase reporter, SteadyGlo, 24 h | inhibition, % at 12.6 µM | 360,000 compounds, 1.2% hits | AID 652154;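 active = mean replicate inhibition at least 60% with every replicate also reaching 60%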;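 note: luciferase light reporting Pax8 driven TPO promoter activity; plate controls were median of neutral control wells for no effect and mitoxantrone controls for full effect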
# TWEAK Fn14 block: blocks TWEAK-Fn14 interaction in a reporter cell assay | 360,000 compounds, 2% hits | inhibition, % at 10 µM | TWEAK-stimulated Fn14 reporter cells, luciferase luminescence, 8 h; in the data active = inhibition above about 50%
# EWS-Fli inh: blocks EWS/Fli oncoprotein-driven transcription; A673 NR0B1-luciferase reporter, viability-normalised; 350,000 compounds, 0.67% hits; inhibition, % at 12.6 µM;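 active = mean inhibition of at least 50% after viability correction, with every replicate also passing that limit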;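 note: firefly luciferase signal divided by Alamar Blue viability fluorescence both relative to DMSO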
# Numbers without * were called inactive; u = inconclusive; x = no result shown. This is a sample that favours compounds with a hit; in the whole collection about 3.2% have one here.
SMILES,TROY NFkB inh,LGR2 inh,EBV LMP1 NFkB,PAX8 reporter,TWEAK Fn14 block,EWS-Fli inh
Cc1ccc2[nH]c(C)c(/C=C/c3cc[n+](C)cc3)c2c1,28,9,21,78*,33,50
CC1(Cc2cccc(F)c2)C(=O)Nc2ccc(-c3cccnc3)cc21 (configuration not stated),41,19,x,-18,79*,-6
CC(=O)Nc1ccc(Nc2nc(-c3sc(NC(C)=O)nc3C)cs2)cc1,14,5,22,18,-6,6
COc1ccccc1C(=O)Nc1ccc2c(c1)C(=O)N(C)C[C@H](OC)[C@H](C)CN[C@H](C)CO2,x,-8,x,3,x,3
CC(C)NC(=O)Nc1ccc2c(c1)CC(=O)N([C@@H](C)CO)C[C@@H](C)[C@H](CN(C)C(=O)Nc1ccc(C(F)(F)F)cc1)O2,x,-2,x,-1,x,2
Cc1ccc(N=C2NC(=O)CS2)c(C)c1,x,x,3,x,101*,x
Cc1ccc(S(=O)(=O)Nc2ccc3c(c2)CC(=O)N([C@@H](C)CO)C[C@@H](C)[C@H](CN(C)S(=O)(=O)c2c(C)noc2C)O3)cc1,x,1,x,-18,x,5
Cc1cc2ncc(-c3ncc(C(F)(F)F)cc3Cl)cn2n1,44,x,37,x,84*,54*
CCOC(=O)c1c(CSC(=N)N)n(C)c2cc(Br)c(OC(C)=O)cc12,19,-92,-46,24,-6,-6
CC=Cc1ccc2n(c1=O)C[C@H]1[C@H](CO)[C@@H](C(=O)NC3CCC3)[C@@H]2N1C(=O)c1cnccn1 (mixture of isomers),x,7,x,x,x,-3
C[C@H](CO)N1C[C@H](C)[C@@H](CN(C)C(=O)Nc2cccc(F)c2)Oc2ncc(C3=CCCCC3)cc2C1=O,x,6,x,7,x,2
CC(C)c1cc(NC(=O)c2ccccc2)cc(C(C)C)c1O,-4,18,59*,7,-11,6
Cc1noc(C)c1C(=O)N1CCCC(C(=O)c2ccc(Cl)cc2)C1 (configuration not stated),-14,16,-4,12,6,1
COc1cccc(NC(=O)C[C@H]2CC[C@@H]3[C@@H](COc4ccc(NC(=O)C5CCC5)cc4C(=O)N3C)O2)c1,x,5,x,-3,x,-1
N/C(=N\OC(=O)COc1ccc(Br)cc1Cl)c1ccccn1,22,u,-7,-88,66*,x
O=C(C[C@H]1CC[C@@H]2[C@H](COC[C@H](O)CN2C(=O)Nc2cc(Cl)cc(Cl)c2)O1)NCC1CCCCC1,x,-18,x,-21,x,10
C[C@H]1CCCCO[C@@H](CN(C)CC2CCCCC2)[C@@H](C)CN([C@@H](C)CO)C(=O)c2cc(NC(=O)Cc3ccccc3)ccc2O1,x,3,x,15,x,6
O=C(Nc1cccc(S(=O)(=O)N2CCCC2)c1)c1ccco1,10,-12,-4,-13,11,5
CCN1CCN(Cc2ccc(NC(=O)c3ccc(C)c(NC(=O)c4ccc5n[nH]nc5c4)c3)cc2C(F)(F)F)CC1,-1,8,36,-6,-2,2
COc1ccccc1-c1cc(NC=O)c2ncc(-c3ccc(S(C)(=O)=O)cc3)n2c1,-12,-28,x,63*,32,26
C/C=C(/C(=C/C)c1ccc(O)cc1)c1ccc(O)cc1,26,1,-2,3,14,1
Cc1noc(C)c1S(=O)(=O)Nc1ccc2c(c1)CC(=O)N([C@H](C)CO)C[C@H](C)[C@H](CN(C)C)O2,x,7,x,-19,x,-7
CCN1CCN(c2ncnc3scc(-c4ccc(OC)cc4)c23)CC1,10,-11,4,5,91*,0
C[C@@H]1CN([C@H](C)CO)C(=O)c2cc(NC(=O)Cc3ccccc3)ccc2O[C@@H](C)CCCCO[C@@H]1CN(C)Cc1ccc(Cl)c(Cl)c1,x,4,x,6,x,6
C[C@H](CO)N1C[C@H](C)[C@H](CN(C)Cc2ccc(Cl)c(Cl)c2)Oc2c(NC(=O)c3ccncc3)cccc2C1=O,x,-13,x,4,x,-4
SMILES,TROY NFkB inh,LGR2 inh,EBV LMP1 NFkB,PAX8 reporter,TWEAK Fn14 block,EWS-Fli inh
COc1ccc(N(C)S(=O)(=O)c2cccc(C(=O)OCC(=O)c3c(N)n(C)c(=O)n(C)c3=O)c2)cc1,65*,33,16,11,71*,1
CCCC(=O)N(Cc1cc(=O)[nH]c2ccccc12)c1ccc(C)cc1C,-2,1,0,24,12,0
COc1cc2c(cc1OC)CN(Cc1nc3ccsc3c(=O)[nH]1)CC2,5,x,0,11,77*,x
Cc1sc(-c2ccccn2)nc1OC(=O)c1ccc(Cl)cc1,58*,x,12,x,28,x
COc1ccc(NC(=O)N(C)C[C@@H]2OCCCC[C@H](C)Oc3ccc(NC(=O)Nc4cccc5ccccc45)cc3C(=O)N([C@H](C)CO)C[C@@H]2C)cc1,x,4,x,12,x,6
C(#Cc1ccccc1)C[N+]1(CC#Cc2cccc3ccccc23)CCCC1,21,15,1,63*,16,8
C[C@@H]1CN([C@H](C)CO)C(=O)c2cc(NC(=O)Nc3ccc(C(F)(F)F)cc3)ccc2O[C@@H](C)CCCCO[C@@H]1CN(C)Cc1ccc(Cl)c(Cl)c1,x,-7,x,86*,x,5
COc1cc(/C=C2\SC(=S)N(N3CCOCC3)C2=O)ccc1O,54*,-14,-5,35,-35,10
O=C(Cc1ccc(N2CCNC2=O)cc1)N1CCCC(Nc2cccc(F)c2)C1 (configuration not stated),2,-8,-3,16,7,55*
COc1ccc(COCC23N=C4SCc5ccccc5CN4[C@H](c4ccccc4O2)[C@H]3COC(=O)c2ccccc2)cc1,x,x,x,7,x,18
COc1ccc(-n2nc(C(=O)NCc3ccco3)c3c4ccccc4n(C)c3c2=O)cc1,8,-9,-1,26,-10,7
COc1cccc(NC(=O)Nc2ccc3c(c2)C(=O)N(C)C[C@@H](OC)[C@@H](C)CN(CC2CC2)[C@H](C)CO3)c1,x,-9,x,-18,x,-33
C[C@@H]1CN([C@H](C)CO)C(=O)Cc2cc(NC(=O)C3CC3)ccc2O[C@H]1CN(C)Cc1ccncc1,x,9,x,10,x,2
CC(=O)c1c(Nc2ccc3c(c2)OCCO3)oc(C)cc1=O,39,-78,-1,-15,70*,-30
CO[C@@H]1CN(C)C(=O)c2ccc(NC(=O)Cc3ccccc3)cc2OC[C@H](C)N(C(C)=O)C[C@H]1C,x,-1,x,x,x,-8
CCSc1nc(-c2ccccc2)nc(C(Cl)Cl)n1,-3,23,67*,96*,41,50
COc1cccc(S(=O)(=O)N(C)C[C@@H]2OCc3cnnn3CCCC(=O)N([C@H](C)CO)C[C@H]2C)c1,-8,-3,0,6,-4,4
CC1=NN(c2nc(-c3ccc(C)cc3)cs2)C(=O)C1N=Nc1ccccc1O (configuration not stated),0,-7,-2,-14,62*,-11

# Screens deposited in PubChem BioAssay by several laboratories.
